KDM5B inhibitor – inhibitors of human KDM5B histone demethylase; Potency, µM (doses to about 57.7 µM), usual class: inhibitors; KDM5B demethylase, FDH-coupled NADH fluorescence (FDH is formaldehyde dehydrogenase); hit rate 2.6% among 220,000; AID 1347165; active means well fitted inhibition curve with a large enough effect; further: 0% is about no effect; nearly all actives have a fitted effect of over 70% in size
Target sequence (Q9UGL1 whole entry, looked up): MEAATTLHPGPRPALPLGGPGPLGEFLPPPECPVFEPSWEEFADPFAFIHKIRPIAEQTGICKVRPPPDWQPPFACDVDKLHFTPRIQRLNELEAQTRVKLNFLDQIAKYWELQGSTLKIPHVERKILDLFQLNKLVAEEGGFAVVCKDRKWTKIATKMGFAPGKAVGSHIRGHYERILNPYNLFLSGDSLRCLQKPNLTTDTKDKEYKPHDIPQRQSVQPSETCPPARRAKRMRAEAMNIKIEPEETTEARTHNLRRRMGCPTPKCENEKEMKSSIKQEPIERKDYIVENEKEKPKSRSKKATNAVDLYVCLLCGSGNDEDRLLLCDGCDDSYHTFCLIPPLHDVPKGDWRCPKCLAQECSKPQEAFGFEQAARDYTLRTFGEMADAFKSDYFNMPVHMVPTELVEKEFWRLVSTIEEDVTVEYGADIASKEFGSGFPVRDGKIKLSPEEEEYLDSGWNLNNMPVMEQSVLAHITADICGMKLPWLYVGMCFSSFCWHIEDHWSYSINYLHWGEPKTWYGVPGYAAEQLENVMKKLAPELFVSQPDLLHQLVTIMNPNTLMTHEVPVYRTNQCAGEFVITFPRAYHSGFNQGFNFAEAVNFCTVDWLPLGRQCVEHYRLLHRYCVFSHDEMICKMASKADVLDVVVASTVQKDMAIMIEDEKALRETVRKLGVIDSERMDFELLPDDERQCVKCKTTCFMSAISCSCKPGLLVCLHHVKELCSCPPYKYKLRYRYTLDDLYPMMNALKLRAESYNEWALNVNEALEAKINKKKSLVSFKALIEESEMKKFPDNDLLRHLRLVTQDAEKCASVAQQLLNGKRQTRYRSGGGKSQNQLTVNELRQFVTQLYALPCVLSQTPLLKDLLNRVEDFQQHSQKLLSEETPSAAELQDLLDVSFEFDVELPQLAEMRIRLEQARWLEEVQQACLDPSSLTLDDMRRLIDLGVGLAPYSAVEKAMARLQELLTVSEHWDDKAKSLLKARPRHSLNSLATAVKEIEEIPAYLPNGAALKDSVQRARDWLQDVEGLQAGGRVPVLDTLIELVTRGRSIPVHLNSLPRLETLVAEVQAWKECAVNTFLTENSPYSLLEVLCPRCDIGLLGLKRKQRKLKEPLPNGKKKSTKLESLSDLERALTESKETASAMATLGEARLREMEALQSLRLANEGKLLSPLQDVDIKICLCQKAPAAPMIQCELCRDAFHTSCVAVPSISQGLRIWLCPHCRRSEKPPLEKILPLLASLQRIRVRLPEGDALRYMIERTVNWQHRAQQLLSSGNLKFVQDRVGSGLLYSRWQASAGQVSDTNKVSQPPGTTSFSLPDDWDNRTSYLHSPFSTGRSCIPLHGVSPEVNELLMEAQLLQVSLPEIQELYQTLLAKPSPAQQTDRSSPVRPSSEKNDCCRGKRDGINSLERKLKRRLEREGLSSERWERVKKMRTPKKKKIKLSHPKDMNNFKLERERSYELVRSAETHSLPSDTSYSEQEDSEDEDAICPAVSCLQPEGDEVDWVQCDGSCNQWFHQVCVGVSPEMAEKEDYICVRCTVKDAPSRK
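KDM5BΔAP (200 nM final) in 50 mM HEPES pH 7.5, 0.01% Tween-20 was preincubated 10 min at RT with compound over a concentration range. Substrate mix (H3K4me3 12.5 µM, α-KG 25 µM, Fe²⁺, ascorbate, NAD⁺, FDH) was added, and NADH fluorescence change over 30 min gave dose-response curves.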
* hit, by the source's call; i = inactive. The sample as a whole holds a higher share of hits than the screen did. Potency means the concentration at half of the fitted maximal effect.

SMILES | KDM5B inhibitor
CCCCn1c(SCC(=O)Nc2ccc3c(c2)OCCO3)nc2c(-c3ccccc3)c[nH]c2c1=O | i
Cc1ccc(NC(=O)CCCc2cccs2)c(Br)c1 | i
Cc1cccc(CC(=O)N2CCCC(n3cc(-c4nc(-c5ccccc5)no4)nn3)C2)c1 (centres undefined) | i
OCC1CN(c2ccncn2)CC12CCN(Cc1ccc(F)c(F)c1)CC2 (centres undefined) | i
BrCC1CCCNC1 (centres undefined) | i
COCCN1C(=O)C(=O)/C(=C(/O)c2ccc(OCc3ccccc3)cc2C)C1c1cccnc1 (centres undefined) | i
CN(C)CCOCC1(C)COc2ccc(C(=O)Nc3cccc(Cl)c3)cc2N1 (centres undefined) | 35.5µM*
CCCOC1CCCN(C(=O)c2ccc3nc(-c4ccc(F)cc4)cn3c2)C1 (centres undefined) | 28.2µM*
Cc1[nH]ccc(=O)c1OCC(=O)Nc1ccncc1 | i
O=C(O)c1cc(Cl)c(Br)c(Cl)c1 | i
Cc1ccc2oc(C(=O)NCC3(N(C)C)CCCCCC3)cc(=O)c2c1 | i
O=C(NCC1OCCc2ccccc21)c1cccc(Br)c1 (centres undefined) | i
COc1ccccc1-c1noc(CCCC(=O)Nc2ccc(S(=O)(=O)N3CCOCC3)cc2)n1 | i
O=C(NC1CCCCC1)C1CCN(CCCc2nc3ccccc3o2)CC1 | i
COCCN1Cc2ccc(Nc3ccc(OC)cc3)nc2C(C)(C(=O)NCC2CC2)C1 (centres undefined) | i
COc1ccc(C(=O)Nc2nc3c(s2)C[C@@H]2[C@](C)(CO)[C@H](O)CC[C@@]2(C)[C@@H]3CC(=O)N2CCC(C)CC2)cc1 | 28.2µM*
CN(CCCNC(=O)c1cccnc1)CC(F)(F)F | i
CC1CN(C(=O)Nc2cccc(CN3CCOC3=O)c2)CCO1 (centres undefined) | i
NC(=S)c1ccc(S(N)(=O)=O)cc1 | i
COCc1ccc2c(c1)c(OC(C)(C)C(=O)NCCCN1CCCC1=O)nn2Cc1cccnc1 | i
C=CCCC(CN1CCCOCC1)Oc1ccc(-c2ccccc2)nn1 (centres undefined) | i
Cn1cnc2c1c(=O)n(CC(=O)N1CCC1)c(=O)n2C | i
O=C(NCCc1ccc(Cl)cc1)C1CCCN1c1nc2ncccc2o1 (centres undefined) | i
CCC(C)N1CCC(CN)C1 (centres undefined) | i
Cn1cccc1C(=O)N1CCC(C(=O)N2CCCCCCNC(=O)CC2)CC1 | i
SMILES | KDM5B inhibitor
O=C1NCCCCCCN(C(=O)C2CC2)[C@H]2C[C@H](C(=O)N3CCc4ccccc4C3)C[C@@H]12 | i
Cc1cccc(C)c1NC(=O)Cn1ccn2nc(-c3ccc(F)cc3)c(CO)c2c1=O | i
COc1cc(C)c(CN(C)CC(O)COc2ccc(C)cc2)cc1OC (centres undefined) | i
O=C(NCc1ccccc1)[C@@H]1Cc2nc[nH]c2CN1Cc1ccc(Cl)cc1 | i
CCN(Cc1ccc(S(=O)(=O)N(C)C)o1)c1ccccc1 | i
Cc1ccccc1C(=O)Nc1ccc2oc(-c3ccccc3)cc(=O)c2c1 | i
Cc1ccn2c(=O)cc(CN3CC[C@@H]4[C@@H](CCC(=O)N4CCC(C)C)C3)nc2c1 | 28.2µM*
CCN(CC)Cc1cnc2c(C(=O)NC(C3CC3)C3CC3)cnn2c1 | i
CCc1nn2c(=O)cc(CN(CC)C3CCCCC3)nc2s1 | i
O=C(NCc1cccc(F)c1)C1CCCN(c2nc3ncccc3o2)C1 (centres undefined) | i
COc1cc(Nc2ncnc3c2cnn3-c2ccc(Cl)cc2)cc(OC)c1OC | i
COc1ccccc1-c1c(C)nn2c(NC3CCCC3)cc(C)nc12 | i
Cc1onc(-c2ccccc2)c1-c1nnc(CN2CCC(C(=O)N3CCCCCC3)CC2)o1 | i
O=C(NCC1CCCO1)c1ccc(Cn2ccn3nc4c(c3c2=O)CCCC4)cc1 (centres undefined) | i
Cc1cc2cc(CNC(=O)COc3ccccc3)ccc2n1C | i
Cc1ccccc1-n1cnnc1SCC(=O)Nc1ccc(S(=O)(=O)N2CCCCCC2)cc1 | i
COc1ccc(-c2cc3c(ccn3C)c(C(=O)NCc3cccnc3)n2)cc1OC | 35.5µM*
CC1=C[C@@H](CNCc2cccnc2)[C@H](C(C)C)C[C@H]1Cc1nnc(-c2ccccc2)o1 | i
Cc1c(NC(=O)CC23CC4CC(CC(C4)C2)C3)cccc1-c1nc2ncccc2o1 | i
COc1ccccc1N1CCN(C(=O)Cn2c(=O)[nH]c3ccccc3c2=O)CC1 | i
CN1CCN(CCCN2C(=O)c3ccccc3C2C(=O)NC2CCCCC2)CC1 (centres undefined) | i
COc1ccc(C(=O)N2CCC3(CC2)N=C(c2ccc(Cl)cc2)NO3)cc1 | 31.6µM*
Cc1ccccc1OCCC(=O)Nc1cccc2cccnc12 | i
Cc1nc(C)n(CCNS(=O)(=O)c2ccccc2)n1 | i
CCCNc1nc(-c2ccc3c(c2)CCCN3S(C)(=O)=O)cs1 | i
SMILES | KDM5B inhibitor
COc1ccc(NC(=O)Cn2c(N3CCc4ccccc4C3)nc(C)cc2=O)cc1Cl | i
N#Cc1ccc(OCc2cccc(C(F)(F)F)c2)cc1 | i
CCOC(=O)CSc1nc(N)c2c3c(sc2n1)CCCC3C (centres undefined) | i
O=Cc1cccc(-c2ccc(C(=O)O)o2)c1 | 126µM*
COc1cc2c(cc1OC)C(C[C@H]1CN(C(=O)c3ccc(N(C)C)cc3)CC[C@H]1CC(=O)O)=NCC2 | 28.2µM*
N#Cc1ccc(S(=O)(=O)N[C@H]2[C@H](O)[C@H](O)C[C@@H]2c2ccc(C(F)(F)F)cc2)cc1 | i
Cc1c(-c2ccc(F)cc2)[nH]c2ccc(CNC(=O)CCN3CCCO3)cc12 | 31.6µM*
Cc1ccc(C2Cn3nnc(C(=O)N4CCN(C(=O)c5c(F)cccc5F)CC4)c3CO2)cc1 (centres undefined) | i
CCOc1ccc(CN(C)Cc2cc(C(C)(C)C)c(O)c(C(C)(C)C)c2)cc1OC | i
Cc1[nH]c2ccc(F)cc2c1CC(=O)NCC(C)C | i
Cc1cc(=O)n(CC(=O)Nc2ccccc2)c(N2CCc3ccccc3C2)n1 | i
Fc1ccc(NC2c3ccccc3-c3ccccc32)cc1 | i
CC(=O)c1ccc(NC(=O)CSCc2cccc(F)c2)cc1 | i
Cn1cc(CN2CCNc3cnc(-c4ccccc4)cc3C2)cn1 | 28.2µM*
Cn1c(CNC(=O)CC2CCOCC2)nc2ccccc21 | i
Cc1nc(C(=O)NC2CCCCC2)ccc1C#N | i
CNC(=O)CCn1ncc2cc(OCc3ccccc3-c3cccnc3OC)ccc21 | i
Cc1cc(C)c2c(=O)cc(C(=O)N(Cc3ccc(F)cc3)C3CCS(=O)(=O)C3)oc2c1 (centres undefined) | i
O=C(c1ccc2nc(-c3ccc(F)cc3)cn2c1)N1C[C@@H]2CCCN[C@@H]2C1 | 28.2µM*
O=C(NCc1ccnc2[nH]ccc12)c1ccccc1Cl | 35.5µM*
COc1ccc(-c2cc3c(=O)n(CCNC(=O)c4ccccc4C)ccn3n2)cc1 | 20µM*
NC(=O)Cc1c[nH]c2ncc(-c3cccc(F)c3)cc12 | 31.6µM*
O=C(O)c1cc(Cl)c(C(=O)O)cc1Cl | i
COc1cccc(CCNC(=O)c2c(C)noc2-c2ccccc2OC)c1 | i
Cc1ccc2nc(-c3ccc(C)o3)cc(C(=O)O)c2c1 | i
Cc1ccc(-c2nnn(CC(=O)N3N=C(c4ccc(Cl)cc4)CC3c3ccco3)n2)cc1 (centres undefined) | i
Cc1ccsc1C(=O)N1CCCC1c1noc(COc2ccc(F)cc2)n1 (centres undefined) | i
O=S1(=O)NCC2(CCN(Cc3ccoc3)CC2)Oc2ncccc21 | 50.1µM*
